Measured values: publication PMC7862700, “An all-to-all approach to the identification of sequence-specific readers for epigenetic DNA modifications on cytosine”

How the values were obtained:
Experiment in all cases: DAPPL (digital affinity profiling via proximity ligation, sequencing); 10 mM Tris-HCl pH 7.5, 50 mM NaCl, 1 mM DTT, 4% glycerol, room temperature, 30 min; GST-TFs on glutathione beads, 16-mer random dsDNA library, 0.1% formaldehyde crosslink after washing; high values mean tight binding
Details in all cases: protein: recombinant; tags: N-terminal GST; dsDNA, one strand shown
[1] = molecular target: T1, ELK4 (Homo sapiens, UniProt P28324-2 1-405)
T1 sequence: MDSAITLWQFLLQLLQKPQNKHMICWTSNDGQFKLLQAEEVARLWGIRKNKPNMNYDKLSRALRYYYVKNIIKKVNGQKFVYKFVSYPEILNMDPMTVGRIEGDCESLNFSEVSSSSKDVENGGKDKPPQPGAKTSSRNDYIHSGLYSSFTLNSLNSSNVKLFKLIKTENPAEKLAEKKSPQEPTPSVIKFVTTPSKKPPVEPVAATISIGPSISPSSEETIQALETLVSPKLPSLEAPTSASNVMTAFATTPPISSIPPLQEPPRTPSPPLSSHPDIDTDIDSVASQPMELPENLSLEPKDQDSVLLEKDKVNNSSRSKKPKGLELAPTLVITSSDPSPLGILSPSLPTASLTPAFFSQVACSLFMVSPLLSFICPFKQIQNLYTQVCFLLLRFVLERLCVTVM
How it was run: (§1)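 A tag-only sample was pooled with DNA-barcoded human transcription factors that had been expressed in yeast as GST fusions and captured on glutathione beads. The pools were incubated for 30 min at room temperature with 200 nmole of a random double-stranded 16-mer DNA library in Tris/NaCl/DTT/glycerol buffer, then washed, crosslinked with 0.1% formaldehyde, proximity-ligated (BsaI/T4 ligase, 1 h, 37 °C), PCR-amplified and sequenced on an Illumina NextSeq500. Binding signal is each hexamer's read frequency for a factor divided by its frequency for the tag-only sample.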

[2] = molecular target: T2, ELF3 (Homo sapiens, UniProt P78545 1-371)
T2 sequence: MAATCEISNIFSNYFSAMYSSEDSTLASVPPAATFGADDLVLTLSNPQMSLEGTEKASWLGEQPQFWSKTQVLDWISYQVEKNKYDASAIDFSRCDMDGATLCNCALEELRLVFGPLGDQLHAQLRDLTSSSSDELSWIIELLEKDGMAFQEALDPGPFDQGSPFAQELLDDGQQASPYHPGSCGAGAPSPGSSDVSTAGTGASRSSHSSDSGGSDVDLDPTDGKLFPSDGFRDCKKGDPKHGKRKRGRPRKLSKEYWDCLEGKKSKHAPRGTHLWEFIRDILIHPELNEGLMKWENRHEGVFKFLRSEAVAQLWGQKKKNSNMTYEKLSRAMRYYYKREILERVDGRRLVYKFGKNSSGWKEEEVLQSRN
How it was run: as §1

[3] = molecular target: ETV1 (Homo sapiens, UniProt P50549 1-477)
How it was run: as §1

[4] = molecular target: T3, ERF (Homo sapiens, UniProt P50548 1-548)
T3 sequence: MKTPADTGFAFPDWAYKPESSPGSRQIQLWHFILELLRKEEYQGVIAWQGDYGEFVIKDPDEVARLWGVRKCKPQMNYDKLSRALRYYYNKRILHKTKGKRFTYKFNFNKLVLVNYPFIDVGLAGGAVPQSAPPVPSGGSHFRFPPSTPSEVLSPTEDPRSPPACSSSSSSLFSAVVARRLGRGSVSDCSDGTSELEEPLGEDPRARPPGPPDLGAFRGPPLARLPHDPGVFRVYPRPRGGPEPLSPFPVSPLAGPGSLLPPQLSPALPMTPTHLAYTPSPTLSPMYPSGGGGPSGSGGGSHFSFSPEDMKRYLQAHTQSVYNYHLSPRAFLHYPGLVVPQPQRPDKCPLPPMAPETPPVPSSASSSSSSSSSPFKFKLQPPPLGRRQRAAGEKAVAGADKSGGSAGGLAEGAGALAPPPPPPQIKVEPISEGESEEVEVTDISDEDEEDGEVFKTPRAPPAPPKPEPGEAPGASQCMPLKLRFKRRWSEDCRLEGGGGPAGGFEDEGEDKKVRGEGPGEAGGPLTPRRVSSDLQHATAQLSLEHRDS
How it was run: as §1

[5] = molecular target: T4, ETV3L (Homo sapiens, UniProt Q6ZN32 1-361)
T4 sequence: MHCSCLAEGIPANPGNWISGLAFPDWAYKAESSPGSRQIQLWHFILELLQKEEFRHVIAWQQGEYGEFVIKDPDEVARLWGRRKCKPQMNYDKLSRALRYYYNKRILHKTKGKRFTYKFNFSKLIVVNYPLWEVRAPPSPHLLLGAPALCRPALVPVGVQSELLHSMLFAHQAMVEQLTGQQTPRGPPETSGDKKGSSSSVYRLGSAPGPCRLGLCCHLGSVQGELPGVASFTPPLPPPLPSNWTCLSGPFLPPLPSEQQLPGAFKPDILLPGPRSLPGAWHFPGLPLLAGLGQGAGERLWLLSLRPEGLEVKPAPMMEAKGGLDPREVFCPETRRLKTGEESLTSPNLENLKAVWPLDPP
How it was run: as §1

[6] = molecular target: T5, ETS2 (Homo sapiens, UniProt P15036 1-469)
T5 sequence: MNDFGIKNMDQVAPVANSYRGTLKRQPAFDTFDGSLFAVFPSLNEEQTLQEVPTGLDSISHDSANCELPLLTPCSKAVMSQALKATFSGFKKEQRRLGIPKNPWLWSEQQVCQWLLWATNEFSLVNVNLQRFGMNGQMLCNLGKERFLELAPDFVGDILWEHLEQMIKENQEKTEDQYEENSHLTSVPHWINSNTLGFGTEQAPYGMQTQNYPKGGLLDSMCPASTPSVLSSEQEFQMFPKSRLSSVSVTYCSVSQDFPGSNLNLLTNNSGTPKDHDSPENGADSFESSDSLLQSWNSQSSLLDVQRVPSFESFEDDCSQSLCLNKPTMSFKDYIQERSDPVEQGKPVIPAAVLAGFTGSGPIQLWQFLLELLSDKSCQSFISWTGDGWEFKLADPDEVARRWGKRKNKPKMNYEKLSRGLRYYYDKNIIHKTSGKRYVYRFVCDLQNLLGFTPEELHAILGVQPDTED
How it was run: as §1

[7] = molecular target: T6, SPDEF (Homo sapiens, UniProt O95238 1-335)
T6 sequence: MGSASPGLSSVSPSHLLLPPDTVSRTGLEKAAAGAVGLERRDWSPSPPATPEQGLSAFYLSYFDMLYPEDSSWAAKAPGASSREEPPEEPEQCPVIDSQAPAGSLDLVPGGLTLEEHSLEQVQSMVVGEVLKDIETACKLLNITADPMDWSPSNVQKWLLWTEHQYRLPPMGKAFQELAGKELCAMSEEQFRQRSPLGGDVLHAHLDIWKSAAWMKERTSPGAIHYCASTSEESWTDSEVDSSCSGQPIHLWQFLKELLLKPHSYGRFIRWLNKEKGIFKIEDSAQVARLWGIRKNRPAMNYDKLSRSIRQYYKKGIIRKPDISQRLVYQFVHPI
How it was run: as §1

[8] = molecular target: T7, ETV3 (Homo sapiens, UniProt P41162-2 1-143)
T7 sequence: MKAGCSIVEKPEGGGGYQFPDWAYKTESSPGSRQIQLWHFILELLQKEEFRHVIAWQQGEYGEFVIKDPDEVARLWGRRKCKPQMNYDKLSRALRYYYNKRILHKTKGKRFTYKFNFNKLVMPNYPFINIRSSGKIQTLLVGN
How it was run: as §1

[9] = molecular target: ETV6 (Homo sapiens, UniProt P41212 1-452)
How it was run: as §1

Sequence of ETV6 (P41212 whole entry): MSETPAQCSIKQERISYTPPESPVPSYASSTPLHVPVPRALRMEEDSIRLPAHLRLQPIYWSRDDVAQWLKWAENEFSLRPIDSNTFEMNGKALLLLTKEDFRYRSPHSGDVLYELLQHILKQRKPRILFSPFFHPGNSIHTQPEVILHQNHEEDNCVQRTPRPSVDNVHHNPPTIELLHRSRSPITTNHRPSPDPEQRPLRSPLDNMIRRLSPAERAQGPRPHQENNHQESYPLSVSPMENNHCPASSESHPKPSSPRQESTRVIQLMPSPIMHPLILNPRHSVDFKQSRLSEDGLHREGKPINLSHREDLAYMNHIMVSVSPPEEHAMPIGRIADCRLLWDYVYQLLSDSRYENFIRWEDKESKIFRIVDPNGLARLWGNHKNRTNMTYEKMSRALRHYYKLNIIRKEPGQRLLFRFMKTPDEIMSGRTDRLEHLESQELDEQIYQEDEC
Sequence of ETV1 (P50549 whole entry): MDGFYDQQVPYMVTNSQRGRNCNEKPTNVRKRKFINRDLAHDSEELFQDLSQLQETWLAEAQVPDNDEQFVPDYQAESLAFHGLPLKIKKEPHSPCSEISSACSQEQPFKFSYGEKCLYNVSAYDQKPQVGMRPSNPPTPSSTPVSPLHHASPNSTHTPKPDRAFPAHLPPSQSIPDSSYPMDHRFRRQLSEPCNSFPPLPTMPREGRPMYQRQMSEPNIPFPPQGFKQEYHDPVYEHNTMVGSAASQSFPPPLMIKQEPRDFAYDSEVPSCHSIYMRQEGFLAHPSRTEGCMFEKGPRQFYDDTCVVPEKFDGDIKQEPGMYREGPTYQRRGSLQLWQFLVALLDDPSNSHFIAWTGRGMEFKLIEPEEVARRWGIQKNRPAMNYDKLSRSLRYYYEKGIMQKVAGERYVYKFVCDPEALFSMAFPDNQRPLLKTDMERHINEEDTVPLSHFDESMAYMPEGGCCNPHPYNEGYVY

CACCGG
binding signal [1]: 1.05 fold enrichment (6-mer frequency, TF over GST control)
binding signal [2]: 1.17 fold enrichment (6-mer frequency, TF over GST control)
binding signal [3]: 1.21 fold enrichment (6-mer frequency, TF over GST control)
binding signal [4]: 1.08 fold enrichment (6-mer frequency, TF over GST control)
binding signal [5]: 1.14 fold enrichment (6-mer frequency, TF over GST control)
binding signal [6]: 1.17 fold enrichment (6-mer frequency, TF over GST control)
binding signal [7]: 1.08 fold enrichment (6-mer frequency, TF over GST control)
binding signal [8]: 1.14 fold enrichment (6-mer frequency, TF over GST control)
binding signal [9]: 1.09 fold enrichment (6-mer frequency, TF over GST control)
